Entries with a potency or affinity are not part of this list. Inconclusive results are not listed. Active and inactive are the calls of the source. Unless noted, the rule behind the calls is not given here.
Legend:
[1] = cytotoxicity in PAX8-dependent RMG-1 cells, dose response, cell-based, cherry-pick (AID 687029;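 active = signal drop whose fitted half-maximal concentration is at most twice the top valid dose, in every test run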;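 note: cells exposed to compound for 96 hours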)
[2] = cytotoxicity in IOSE-T80 ovarian epithelial cells, dose response, selectivity assay for PAX8 inhibitor project, cell-based, cherry-pick (AID 687032;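 active = fitted half-maximal concentration for viability loss no higher than twice the top valid dose, in every repeat run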;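 note: cells exposed to compound for 96 h before reading; 0% = neutral control wells and -100% = 2 µM mitoxantrone kill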)
[3] = inhibitors of CMV-promoter luciferase reporter, dose response, counter-screen for Pax8 inhibitor project, cell-based, HEK293, luminescence, dry powder (AID 743020;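 active = signal-lowering compounds whose fitted half-maximal concentration is at or below twice the top tested dose in every run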;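 note: HEK293 cells stably expressing the CMV luciferase reporter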)
[4] = IGROV1 ovarian cancer cell cytotoxicity, dose response, PAX8 inhibitor project, plate reader, dry powder samples (AID 743043);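 note: more negative means fewer viable cells or more cytotoxicity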
[5] = IOSE-T80 ovarian epithelial cell cytotoxicity, dose response, cytotoxicity control for PAX8 inhibitor project, plate reader, dry powder samples (AID 743045);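 note: 0% = neutral control median and -100% = positive control median; more negative values mean more cell killing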
[6] = A2780 ovarian cancer cell cytotoxicity, dose response, cytotoxicity control, plate reader, dry powder samples (AID 743046);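 note: 0% = neutral control wells and -100% = cytotoxic reference compound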
[7] = NIH:OVCAR-3 ovarian cancer cell cytotoxicity, dose response, PAX8 inhibitor project, plate reader, dry powder samples (AID 743044); conditions: max activity: at 35 µM, active compounds read low unless noted
[8] = cytotoxicity in OVCAR8 ovarian cancer cells, dose response, PAX8 project, cell-based, plate reader, dry powder samples (AID 743197)
[9] = non-specific cell cytotoxicity, dose response, cytotoxicity control for PAX8 inhibitor project, plate reader, dry powder samples (AID 743021)
[10] = HepG2 cell cytotoxicity, dose response, cytotoxicity control, plate reader, cherry-pick, antagonist series (AID 743416);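 note: 0% = neutral control wells and -100% = positive control wells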

Measured: max activity

C[C@H](CO)N1C[C@H](C)[C@H](CN(C)S(=O)(=O)c2ccc(Cl)cc2)Oc2c(NC(=O)Nc3ccc(F)cc3)cccc2C1=O
inactive: [1] | [2] | [3] | [4] | [5] | [6]

COc1cccc(C#Cc2ccc([C@@H]3[C@H](C#N)N(C(=O)c4ccccn4)[C@H]3CO)cc2)c1
inactive: [1] | [2] | [3] | [4] | [7] 39.4% | [5]

O=C(Nc1ccc(F)cc1)N1C[C@@H]2N[C@H](C1)C2c1ccc(/C=C/c2ccccc2)cc1 (stereo partly drawn)
inactive: [1] | [2] | [3] | [4] | [7] -17.6% | [5] | [6]

C[C@@H]1CCCCO[C@H](CN(C)C(=O)NC2CCCCC2)[C@H](C)CN([C@@H](C)CO)C(=O)c2cc(NS(=O)(=O)c3ccc(Cl)cc3)ccc2O1
inactive: [1] | [2] | [3] | [4] | [7] -10.9% [at 0.26 µM, active compounds read low] | [5] | [6] | [8]

COc1cccc(C#Cc2ccc([C@H]3[C@@H](C#N)N(C(=O)c4ccccn4)[C@@H]3CO)cc2)c1
inactive: [1] | [2] | [3] | [4] | [7] -22.5% [at 0.26 µM, active compounds read low] | [5] | [8]

Cc1cccc(-c2ccc([C@H]3[C@H]4CN(S(=O)(=O)c5cccc(C)c5)CCCCN4[C@H]3CO)cc2)c1
inactive: [1] | [2] | [3] | [4] | [5] | [6]

C[C@H](CO)N1C[C@H](C)[C@@H](CN(C)Cc2ccc(-c3ccccc3)cc2)Oc2ccc(NC(=O)C3CC3)cc2CC1=O
inactive: [1] | [2] | [3] | [4] | [7] 42.3% [at 2.1 µM, active compounds read low] | [5] | [6] | [8]

C[C@@H]1CN([C@H](C)CO)C(=O)c2cc(NC(=O)Nc3ccc(C(F)(F)F)cc3)ccc2O[C@@H](C)CCCCO[C@@H]1CN(C)Cc1ccncc1
inactive: [1] | [2] | [3] | [9] | [8]

Cc1ccccc1-c1ccc2c(c1)O[C@H](CN(C)C(=O)Nc1ccc(C(F)(F)F)cc1)[C@H](C)CN([C@@H](C)CO)S2(=O)=O
inactive: [1] | [2] | [3] | [4] | [5] | [8]

N#C[C@H]1[C@@H](c2ccc(C#Cc3ccccc3F)cc2)[C@@H](CO)N1C(=O)C1CCCCC1
inactive: [1] | [2] | [3] | [4] | [5] | [8]

CCCNC(=O)Nc1ccc2c(c1)OC[C@@H](C)N(Cc1ccc(-c3ccccn3)cc1)C[C@@H](C)[C@H](OC)CN(C)C2=O
inactive: [1] | [2] | [3] | [4] | [7] 19.6% [at 1 µM, active compounds read low] | [5] | [6] | [8]

COc1ccc(CN(C)C[C@@H]2OCCCC[C@H](C)Oc3ccc(NS(=O)(=O)c4ccc(C)cc4)cc3C(=O)N([C@H](C)CO)C[C@H]2C)cc1
inactive: [1] | [2] | [3] | [4] | [7] -36% | [5] | [6]

C[C@H](CO)N1C[C@H](C)[C@H](CN(C)C(=O)[C@H](Cc2ccccc2)N(C)C)OCc2ccccc2-c2c(n(C)c3ccccc23)C1=O
inactive: [1] | [2] | [3] | [4] | [5] | [8]

COc1ccc(S(=O)(=O)N(C)C[C@H]2Oc3c(NC(=O)Nc4ccc(C(F)(F)F)cc4)cccc3C(=O)N([C@@H](C)CO)C[C@H]2C)cc1
not listed: [7] | [9] | [10]
inactive: all other assays above

COc1ccc(-c2csc3ncnc(Sc4nnnn4C)c23)cc1
inactive: [1] | [2] | [3] | [9] | [10]

N#C[C@H]1[C@@H](c2ccc(C#CC3CCCCC3)cc2)[C@@H](CO)N1S(=O)(=O)c1ccccc1
not listed: [7] | [9] | [10]
inactive: all other assays above

COc1ccc(S(=O)(=O)Nc2ccc3c(c2)CC(=O)N([C@@H](C)CO)C[C@H](C)[C@@H](CN(C)Cc2ccc(C(F)(F)F)cc2)O3)cc1
not listed: [7] | [9] | [10]
inactive: all other assays above

COc1cccc(C#Cc2ccc([C@H]3[C@@H](CO)N(C(=O)C4CCCC4)[C@H]3C#N)cc2)c1
inactive: [1] | [2] | [3] | [9] | [6] | [8]

N#C[C@@H]1[C@H](c2ccc(-c3ccccc3F)cc2)[C@@H](CO)N1C(=O)Cc1ccccc1
inactive: [1] | [2] | [3] | [9] | [6] | [8]

COc1ccc(NC(=O)Nc2ccc3c(c2)C(=O)N([C@@H](C)CO)C[C@@H](C)[C@H](CN(C)Cc2ccc(C(F)(F)F)cc2)O3)cc1
inactive: [1] | [2] | [3] | [4] | [7] 30.5% [at 30 µM, active compounds read low] | [5] | [6] | [8]

C[C@H](CO)N1C[C@H](C)[C@H](CN(C)Cc2ccccc2)OCCCC[C@H](C)Oc2ccc(NC(=O)Nc3ccc(C(F)(F)F)cc3)cc2C1=O
inactive: [1] | [2] | [3] | [9] | [8]

CC(C)CC#Cc1ccc2c(c1)O[C@H](CN(C)S(=O)(=O)c1ccc(F)cc1)[C@H](C)CN([C@H](C)CO)S2(=O)=O
inactive: [1] | [2] | [3] | [4] | [5] | [6]

C[C@H](CO)N1C[C@H](C)[C@@H](CN(C)Cc2ccc(C(F)(F)F)cc2)Oc2ccc(NS(=O)(=O)c3ccccc3)cc2CC1=O
inactive: [1] | [2] | [3] | [4] | [5]

CN(C)CC(=O)N1CCCCN2[C@H](CO)[C@H](c3ccc(/C=C/c4ccccc4)cc3)[C@H]2C1
inactive: [1] | [2] | [3] | [4] | [5] | [6]

C[C@@H]1CCCCO[C@@H](CN(C)C(=O)c2ccccc2)[C@@H](C)CN([C@@H](C)CO)C(=O)c2cc(NC(=O)Nc3ccc(C(F)(F)F)cc3)ccc2O1
inactive: [1] | [2] | [3] | [4] | [5] | [6]

C[C@@H]1CN([C@H](C)CO)C(=O)CCCn2nncc2CO[C@H]1CN(C)Cc1ccc(Oc2ccccc2)cc1
inactive: [1] | [2] | [3] | [4] | [7] 10.8% [at 4.2 µM, active compounds read low] | [5] | [6] | [8]

C[C@@H]1CN([C@@H](C)CO)C(=O)c2cc(NC(=O)Nc3ccc(F)cc3)ccc2O[C@@H](C)CCCCO[C@H]1CN(C)Cc1ccc(C(F)(F)F)cc1
inactive: [1] | [2] | [3] | [4] | [5]

CCCC#Cc1ccc([C@@H]2[C@H](C#N)N(S(=O)(=O)c3cccc(F)c3)[C@H]2CO)cc1
inactive: [1] | [2] | [3] | [4] | [5] | [8]

COc1cccc(C#Cc2ccc([C@@H]3[C@@H](C#N)N(C(=O)C4CCCCC4)[C@H]3CO)cc2)c1
inactive: [1] | [2] | [3] | [4] | [7] 22.8% [at 1 µM, active compounds read low] | [5] | [6]

C[C@H](CO)N1C[C@H](C)[C@@H](CN(C)S(=O)(=O)c2ccc(Cl)cc2)OCCCC[C@H](C)Oc2ccc(NS(=O)(=O)c3cccs3)cc2C1=O
inactive: [1] | [2] | [3] | [4] | [6]

C[C@H](CO)N1C[C@H](C)[C@@H](CN(C)S(=O)(=O)c2cccs2)OCCCC[C@H](C)Oc2ccc(NS(=O)(=O)c3ccc(Cl)cc3)cc2C1=O
inactive: [1] | [2] | [3] | [5] | [6]

O=C(C1CCC1)N1CC(=O)N2[C@H](CO)[C@H](c3ccc(C#CCc4ccccc4)cc3)[C@H]2C1
inactive: [1] | [2] | [3] | [5]

COc1ccc(NC(=O)N2CC(=O)N3[C@@H](CO)[C@@H](c4ccc(/C=C/c5ccccc5)cc4)[C@@H]3C2)cc1
inactive: [1] | [2] | [3] | [7] 30.3% [at 16 µM, active compounds read low] | [5] | [6]

COc1ccc(NC(=O)N2CC(=O)N3[C@H](C2)[C@H](c2ccc(/C=C/c4ccccc4)cc2)[C@@H]3CO)cc1
inactive: [1] | [2] | [3] | [5] | [8]

COc1ccc(NC(=O)N2C[C@@H]3N[C@H](C2)[C@@H]3c2ccc(-c3ccc(OC)cc3)cc2)cc1
inactive: [1] | [2] | [3] | [6]

Cc1ccc(S(=O)(=O)Nc2ccc3c(c2)C(=O)N([C@H](C)CO)C[C@H](C)[C@H](CN(C)Cc2ccc(C(F)(F)F)cc2)OCCCC[C@H](C)O3)cc1
inactive: [1] | [2] | [3] | [4] | [6]

O=C1CN(S(=O)(=O)Cc2ccccc2)C[C@@H]2[C@@H](c3ccc(C#Cc4ccc(F)cc4)cc3)[C@@H](CO)N12
inactive: [1] | [2] | [3] | [7] -59.7% [at 16 µM, active compounds read low] | [5] | [6]

C[C@H](CO)N1C[C@H](C)[C@@H](CN(C)Cc2ccc(-c3ccccc3)cc2)Oc2ccc(NS(=O)(=O)c3ccccc3)cc2CC1=O
inactive: [1] | [2] | [3] | [7] 6.95% | [5] | [8]

Cc1ccccc1-c1ccc([C@@H]2[C@H](CO)N3CCCCN(C(=O)Nc4cccc(F)c4)C[C@@H]23)cc1
inactive: [1] | [2] | [3] | [5] | [6] | [8]

C[C@@H]1CN([C@@H](C)CO)C(=O)Cc2cc(NS(=O)(=O)c3ccccc3)ccc2O[C@H]1CN(C)Cc1ccc(C(F)(F)F)cc1
inactive: [1] | [2] | [3] | [5] | [6]

O=C(c1ccc(F)cc1)N1CC(=O)N2[C@@H](CO)[C@@H](c3ccc(C#Cc4ccc(F)cc4)cc3)[C@@H]2C1
inactive: [1] | [2] | [3] | [5] | [6]

— PubChem BioAssay
